Data on 23 sequences can be found in publication PMC7819943, “Rice protein-binding microarrays: a tool to detect cis-acting elements near promoter regions in rice”.

Over roughly 39,000 sequences, “fluorescence intensity (a.u.)” has its median near 4,300; the highest 2% begin near 39,000. The sample as a whole holds a higher share of the highest values than the screen did.

For the assay, the target named is T1, OsSMF1 (Oryza sativa, UniProt Q6ZLB0 1-436).
T1 sequence: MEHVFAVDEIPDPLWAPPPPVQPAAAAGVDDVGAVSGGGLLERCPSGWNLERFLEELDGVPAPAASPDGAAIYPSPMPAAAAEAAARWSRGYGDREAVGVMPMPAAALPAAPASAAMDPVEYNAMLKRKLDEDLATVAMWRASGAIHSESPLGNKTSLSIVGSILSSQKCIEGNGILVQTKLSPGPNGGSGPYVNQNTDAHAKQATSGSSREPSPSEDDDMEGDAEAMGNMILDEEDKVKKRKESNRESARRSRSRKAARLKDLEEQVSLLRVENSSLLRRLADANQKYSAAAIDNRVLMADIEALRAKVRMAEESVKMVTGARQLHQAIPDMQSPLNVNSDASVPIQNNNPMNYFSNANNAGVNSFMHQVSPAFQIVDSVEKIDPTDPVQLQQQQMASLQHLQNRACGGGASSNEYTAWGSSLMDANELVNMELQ
In words: protein-binding microarray (RPBM); PBS, 2% BSA, 51.3 ng/ul salmon testes DNA, 50 uM zinc acetate, 200 nM TF, 25 C, 1 h; high values mean tight binding. The settings on record: protein: recombinant; tags: N-terminal polyhistidine and DsRed monomer fusion (pET32a); chain copies: 2; label: CyDye5-dUTP incorporated in the synthesized complementary strand; 3' TTTTT single-stranded linker to array surface; dsDNA, one strand shown. Summed up: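 The binding signal for each feature is its fluorescence intensity in arbitrary units. An Axon 4000B scanner was used to read a custom Agilent array that had been made double-stranded with Cy5-dUTP primer extension, blocked with 2% BSA, incubated at 25 °C for 1 h with 200 nM protein in PBS, 2% BSA, salmon testes DNA and 50 µM zinc acetate, and washed. The protein was an N-terminal polyhistidine–DsRed transcription factor fusion from E. coli BL21-CodonPlus, purified on Ni–NTA.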
Regarding “ACCTCCCCGACGGCGTCCGCGTGCCGCGCTCCACGCGCACCGGAGTCACCTAGTGCAG”, the binding signal is 3460 fluorescence intensity (a.u.). The figure for “CCCATTGCTGTCTCTACCATGTGTCATCTTCCAATAAGCACGGAGTCACCTAGTGCAG” is 4950 fluorescence intensity (a.u.); for “GTCAGCGCCAACTTACTTGGCGCTGAGGTTGTGCACCTCACGGAGTCACCTAGTGCAG” it is 3160 fluorescence intensity (a.u.). For “AGTAGTGAGGTTGAGGCATAAGTACATTGAATTGAATTGACGGAGTCACCTAGTGCAG”, the binding signal is 44100 fluorescence intensity (a.u.). Consider “GAATAGTAACAATTAGTTTTGTGAATTTTGTGAAATACGCCGGAGTCACCTAGTGCAG”, for which the binding signal is 52300 fluorescence intensity (a.u.). The figure for “GCCACACCTCCCATTCCTTAGCCAAACACTCGCACTACTCCGGAGTCACCTAGTGCAG” is 3200 fluorescence intensity (a.u.). The figure for “CCAACCATGCTTCGCAGTTGTCACAGAACGTCAACAGTGCCGGAGTCACCTAGTGCAG” is 3460 fluorescence intensity (a.u.); for “ACCAGGTGGCTACAGCTGGCTAAATACCCAGTCACTACCACGGAGTCACCTAGTGCAG” it is 3680 fluorescence intensity (a.u.); for “GATTCTTCTATGTGGCATGAGGTAACCCTGGGTCGGCTTGCGGAGTCACCTAGTGCAG” it is 4110 fluorescence intensity (a.u.). Next, “GCAAAATGTCAGGCCGACACAACCCGTCATACTCTTCATGCGGAGTCACCTAGTGCAG”: 3480 fluorescence intensity (a.u.); “CCCGTGACGTGTCGGCATCGGAGGGCCCCTCGTCGGGGTCCGGAGTCACCTAGTGCAG”: 10200 fluorescence intensity (a.u.). Turning to “GTGTTTTGACGCATGCATGCCGTTGGTCATCAGTTAATCACGGAGTCACCTAGTGCAG”, the binding signal was 3480 fluorescence intensity (a.u.).

“AGCACTACTCCAACGCAGCAACCAACACGTACCTCCACATCGGAGTCACCTAGTGCAG”: the binding signal was 6420 fluorescence intensity (a.u.). On to “GCGCCGCGGTGGAGGCGAGTGGGCGACACGTGGGAAGTGGCGGAGTCACCTAGTGCAG”, for which the binding signal is 6610 fluorescence intensity (a.u.). The figure for “GGCCATGTTGAATGACGCGTTGCTCTCCCTACTCTACGGACGGAGTCACCTAGTGCAG” is 49100 fluorescence intensity (a.u.); for “TGGTATGAATGGATAATTTGTTTCTGTCTTATGTGTTGCTCGGAGTCACCTAGTGCAG” it is 3150 fluorescence intensity (a.u.). The figure for “TCACCACCTCACTCCACTAACCAGAGAGAGAACGCAGCTACGGAGTCACCTAGTGCAG” is 21000 fluorescence intensity (a.u.); for “AATCGGTGTCGTTTTGCACGGCGTGTGCCACGTCAGCGTTCGGAGTCACCTAGTGCAG” it is 52000 fluorescence intensity (a.u.). Next, “CGAGCCGCCTCCGCCACCGCCGCCTCCTTCCGACCAGCCGCGGAGTCACCTAGTGCAG”: 3530 fluorescence intensity (a.u.); “GATTAATTGATTTATTTCTTTCTGCTTTACCCGGTCGCCACGGAGTCACCTAGTGCAG”: 19200 fluorescence intensity (a.u.); “ACTGCCATGGTTGCGGAGCAGGATGGTGACGTGGATCCCACGGAGTCACCTAGTGCAG”: 17700 fluorescence intensity (a.u.). Regarding “CCGTTAGCCTCCAACGATCCAAACCGCCTCGTCATAAATACGGAGTCACCTAGTGCAG”, the binding signal is 3460 fluorescence intensity (a.u.). Regarding “TAAAACAAGTCATAATAAAATAAATAGTAATTAAAATTCTCGGAGTCACCTAGTGCAG”, the binding signal was 29200 fluorescence intensity (a.u.).
